According to PubChem BioAssay (NCATS):
Several values for one entry are separate records, joined by “and”; a condition that tells them apart may be missing. Equal entries are not always repeated. Results filed as inconclusive are left out. Some compounds were tested as several samples or in several runs, with calls that do not always agree. Activity calls are given as the source filed them. Unless noted, the call rests on the fitted dose curve; in most records, active means well fitted curve in the direction sought with a large enough effect; inconclusive means small, poorly fitted or top-dose-only effect, or another doubt; inactive means no such curve, though single readings can be large; an effect the other way counts as inactive or inconclusive.

Experiments:
[1] = molecular target: Cytochrome P450 1A2 (Homo sapiens) (UniProt P05177); experiment: p450-cyp1a2 (AID 410; calls by dose curve; further: potency means the concentration at half of the fitted maximal effect;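 on activity change, negative = inhibition: -100% = full effect of reference inhibitor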)
Chain of Cytochrome P450 1A2 (Homo sapiens) (P05177 whole entry, looked up): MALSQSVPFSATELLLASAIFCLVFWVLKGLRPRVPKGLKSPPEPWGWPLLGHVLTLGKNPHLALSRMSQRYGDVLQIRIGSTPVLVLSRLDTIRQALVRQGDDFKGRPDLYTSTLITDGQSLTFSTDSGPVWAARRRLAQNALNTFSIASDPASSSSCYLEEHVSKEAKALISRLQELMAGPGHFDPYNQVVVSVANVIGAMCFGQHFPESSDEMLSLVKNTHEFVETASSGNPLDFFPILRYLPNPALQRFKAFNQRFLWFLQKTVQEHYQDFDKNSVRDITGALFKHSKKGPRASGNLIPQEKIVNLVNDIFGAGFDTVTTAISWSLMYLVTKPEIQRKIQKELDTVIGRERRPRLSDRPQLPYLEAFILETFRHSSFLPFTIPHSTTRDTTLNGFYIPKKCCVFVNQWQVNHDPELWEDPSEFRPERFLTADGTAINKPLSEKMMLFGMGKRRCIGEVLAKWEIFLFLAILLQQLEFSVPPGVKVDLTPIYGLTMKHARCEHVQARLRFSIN
Method in brief: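 20nM CYP1A2, 100uM Luciferin-ME (=Km), 100mM KPO4; cpd 10 min RT; +NADPH regen, 60 min RT; stop/detect 20 min; luminescence. Normalized to furafylline 57 uM = full inhibition.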

[2] = NFAT Signaling Pathway (AID 444; active means well fitted curve in either direction with a large enough effect, not every such curve was filed as active;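 further: carbachol stimulus at about its EC50 of 1 µM final; on the % scale 0 is the no-effect control and ±100 the full control effect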); settings: Jurkat NFAT-bla M1, carbachol, beta-lactamase ratio, 5 h; at 38 µM (top of the series)
Method in brief: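 Jurkat cells with NFAT-driven β-lactamase reporter and co-expressed M1 receptor, stimulated with carbachol (final 1 uM, ~EC50), compound titration, 5 h at 37 °C. CCF4 loaded 1 h at RT; 460/530 nm ratio gave %activity and AC50.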

[3] = molecular target: Glucocorticoid receptor (Homo sapiens) (UniProt P04150); experiment: GR-GFP Redistribution (AID 450;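 active means compounds whose dose series gives a full or clear partial fitted curve of increased nuclear translocation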; further: potency means the concentration at half of the fitted maximal effect); settings: U2OS GR-GFP nuclear translocation, laser cytometry, 2 h
Chain of Glucocorticoid receptor (Homo sapiens) (P04150 whole entry, looked up, the tested form may be a part): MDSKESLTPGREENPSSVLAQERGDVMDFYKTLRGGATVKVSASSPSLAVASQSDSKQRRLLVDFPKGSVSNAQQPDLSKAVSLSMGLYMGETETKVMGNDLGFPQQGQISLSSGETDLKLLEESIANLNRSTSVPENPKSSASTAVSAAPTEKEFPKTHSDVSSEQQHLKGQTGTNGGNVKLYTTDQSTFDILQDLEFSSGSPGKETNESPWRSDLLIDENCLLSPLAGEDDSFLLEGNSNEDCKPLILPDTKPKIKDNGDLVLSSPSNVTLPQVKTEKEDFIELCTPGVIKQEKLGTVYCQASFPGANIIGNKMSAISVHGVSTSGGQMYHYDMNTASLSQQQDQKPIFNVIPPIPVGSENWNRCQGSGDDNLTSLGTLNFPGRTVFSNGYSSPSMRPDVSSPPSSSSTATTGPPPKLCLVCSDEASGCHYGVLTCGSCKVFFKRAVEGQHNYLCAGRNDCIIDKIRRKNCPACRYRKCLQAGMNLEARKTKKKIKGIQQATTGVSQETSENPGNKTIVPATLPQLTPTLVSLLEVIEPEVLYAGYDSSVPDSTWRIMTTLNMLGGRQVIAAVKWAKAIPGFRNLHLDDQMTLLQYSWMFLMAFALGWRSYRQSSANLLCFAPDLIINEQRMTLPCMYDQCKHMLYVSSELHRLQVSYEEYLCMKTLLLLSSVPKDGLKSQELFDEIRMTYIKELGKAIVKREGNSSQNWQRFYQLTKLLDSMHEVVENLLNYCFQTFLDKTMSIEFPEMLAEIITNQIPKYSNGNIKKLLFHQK

[4] = molecular target: Glucocorticoid receptor (Homo sapiens) (UniProt P04150); experiment: GR-EFC Redistribution (AID 451; calls by dose curve; further: potency means the concentration at half of the fitted maximal effect); settings: CHO-K1 GR-EFC translocation, beta-gal luminescence, 2 h
Method in brief: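 CHO-K1 cells expressing nuclear EA and GR-ED fragments of b-gal; compounds titrated up to 46 uM final, 2 h at 37 C. GR nuclear translocation read as complemented b-gal luminescence after 1 h RT detection.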

[5] = molecular target: Mitogen-activated protein kinase 10 (Mus musculus) (UniProt Q61831); experiment: JNK3 AlphaScreen Assay (AID 530; active means well fitted curve in either direction with a large enough effect, not every such curve was filed as active;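 further: kinase came from lysate of stimulated human HepG2 cells; signal reports phosphorylation of biotinylated GST-cJun 1-79 at Ser73 with 10 µM ATP; on the % scale 0 is the no-effect control and ±100 the full control effect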)
Method in brief: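 HepG2 lysate (IL-1b/TNFa pre-activated) + biotin-GST-cJun 1-79 + anti-pSer73 cJun; cpd titration, 15 min RT; ATP 10 uM start; Tris pH 7.6, MgCl2, DTT, vanadate; beads in EDTA buffer; AlphaScreen.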

[6] = molecular target: 3',5'-cyclic-AMP phosphodiesterase 4B (Homo sapiens) (UniProt Q07343); experiment: qHTS Assay for Inhibitors of PDE-IV (AID 607; active means well fitted activation curve with a large enough effect in the main read-out, with a control signal flat, not every such curve was filed as active; further: % of control where 0% means no effect)
Chain of 3',5'-cyclic-AMP phosphodiesterase 4B (Homo sapiens) (Q07343 whole entry, looked up): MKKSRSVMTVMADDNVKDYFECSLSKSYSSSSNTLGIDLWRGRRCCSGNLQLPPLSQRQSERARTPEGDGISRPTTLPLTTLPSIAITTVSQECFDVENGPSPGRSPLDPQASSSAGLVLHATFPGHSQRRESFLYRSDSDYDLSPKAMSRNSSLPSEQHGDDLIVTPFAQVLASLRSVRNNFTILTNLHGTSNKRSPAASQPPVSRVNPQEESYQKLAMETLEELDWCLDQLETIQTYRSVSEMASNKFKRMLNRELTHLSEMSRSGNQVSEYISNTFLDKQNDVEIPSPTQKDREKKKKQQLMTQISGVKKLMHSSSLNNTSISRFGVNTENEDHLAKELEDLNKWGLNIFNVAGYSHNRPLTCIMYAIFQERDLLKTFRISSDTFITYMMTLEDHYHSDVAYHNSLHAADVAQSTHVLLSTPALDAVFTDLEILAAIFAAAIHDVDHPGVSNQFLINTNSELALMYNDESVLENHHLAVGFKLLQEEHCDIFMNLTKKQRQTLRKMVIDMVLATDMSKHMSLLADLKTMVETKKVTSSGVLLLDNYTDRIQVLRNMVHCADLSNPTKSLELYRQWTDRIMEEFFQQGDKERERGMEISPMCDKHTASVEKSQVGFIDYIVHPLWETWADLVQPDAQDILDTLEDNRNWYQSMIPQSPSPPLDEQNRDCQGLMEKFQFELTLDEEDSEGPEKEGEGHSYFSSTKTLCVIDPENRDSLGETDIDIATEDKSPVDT
Method in brief: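 ACTOne HEK293 cells carry a modified cAMP-gated CNG channel and express endogenous PDE4; plated 1000 cells/well, compounds up to 22.9 uM final. Membrane-potential dye fluorescence (ex 535/em 590) was read; parental cells received 10 uM forskolin + 100 uM RO 20-1724.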

[7] = molecular target: Guanine nucleotide-binding protein G(i) subunit alpha-1 (Homo sapiens) (UniProt P63096); experiment: qHTS Assay for Inhibitors of RGS12 GoLoco Motif Activity (Green Fluorophore) (AID 879);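 further: 0% = labeled peptide with Gαi1 and full inhibition = labeled peptide alone without protein; negative values mean loss of peptide binding seen as reduced polarization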
Chain of Guanine nucleotide-binding protein G(i) subunit alpha-1 (Homo sapiens) (P63096 whole entry, looked up): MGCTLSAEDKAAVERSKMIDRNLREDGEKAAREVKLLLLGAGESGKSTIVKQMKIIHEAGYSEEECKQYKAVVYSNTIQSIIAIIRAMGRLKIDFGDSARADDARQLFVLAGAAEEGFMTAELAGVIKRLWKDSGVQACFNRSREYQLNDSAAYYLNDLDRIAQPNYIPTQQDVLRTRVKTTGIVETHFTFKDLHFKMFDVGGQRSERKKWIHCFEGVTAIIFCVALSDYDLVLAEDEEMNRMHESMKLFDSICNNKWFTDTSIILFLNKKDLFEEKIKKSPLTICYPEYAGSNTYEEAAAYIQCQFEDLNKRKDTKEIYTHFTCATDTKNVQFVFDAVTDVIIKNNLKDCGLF
Method in brief: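 A drop in FITC polarization marked displacement of the FITC-tagged RGS12 GoLoco peptide (10 nM) from Gαi1 (50 nM). Compounds were incubated 10 min at room temperature in Tris pH 7.5 buffer containing 150 mM NaCl, 0.1 mM GDP and 0.05% NP40; unlabeled peptide titration served as control.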

[8] = molecular target: Cytochrome P450 2C9 (Homo sapiens) (UniProt P11712); experiment: qHTS Assay for Inhibitors and Substrates of Cytochrome P450 2C9 (AID 883); further: nearly all actives have a fitted effect of over 60% in size; further: potency means the concentration at half of the fitted maximal effect
Method in brief: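 Human CYP2C9 (10nM) with Luciferin-H at 100uM (its KM) in 25mM KPO4; compound preincubated 10 min at 37C, then NADPH regeneration for 60 min at 37C. Luciferin read by luminescence after detection reagent; normalized to 57uM sulphaphenazole as full inhibition.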

[9] = molecular target: Cytochrome P450 3A4 (Homo sapiens) (UniProt P08684); experiment: qHTS Assay for Activators of Cytochrome P450 3A4 (AID 885); further: nearly all actives have a fitted effect of over 65% in size
Chain of Cytochrome P450 3A4 (Homo sapiens) (P08684 whole entry, looked up): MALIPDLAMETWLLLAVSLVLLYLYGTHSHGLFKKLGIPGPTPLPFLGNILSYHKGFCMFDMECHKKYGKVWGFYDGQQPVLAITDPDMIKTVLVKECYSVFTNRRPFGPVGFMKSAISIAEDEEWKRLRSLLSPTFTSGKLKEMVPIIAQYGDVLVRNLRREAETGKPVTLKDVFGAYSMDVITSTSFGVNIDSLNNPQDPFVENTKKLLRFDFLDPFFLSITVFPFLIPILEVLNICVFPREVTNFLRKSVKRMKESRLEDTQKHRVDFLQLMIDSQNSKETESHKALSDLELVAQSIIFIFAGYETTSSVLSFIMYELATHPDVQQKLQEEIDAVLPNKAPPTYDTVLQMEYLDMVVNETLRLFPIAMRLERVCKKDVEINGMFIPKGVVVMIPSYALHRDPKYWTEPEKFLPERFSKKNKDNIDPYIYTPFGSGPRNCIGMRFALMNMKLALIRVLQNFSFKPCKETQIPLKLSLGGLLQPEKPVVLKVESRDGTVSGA
Method in brief: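 CYP3A4 activity: Luciferin-PPXE O-dealkylation, 25uM substrate, 200mM KPO4, RT throughout. Read-out is luciferase luminescence; higher values reflect activation.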

[10] = molecular target: Pyruvate kinase (Leishmania mexicana) (UniProt Q27686); experiment: qHTS Validation Assay for Inhibitors of Leishmania Mexicana Pyruvate Kinase (AID 945);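 further: 0% = DMSO only neutral control wells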
Chain of Pyruvate kinase (Leishmania mexicana) (Q27686 2-499 E452W): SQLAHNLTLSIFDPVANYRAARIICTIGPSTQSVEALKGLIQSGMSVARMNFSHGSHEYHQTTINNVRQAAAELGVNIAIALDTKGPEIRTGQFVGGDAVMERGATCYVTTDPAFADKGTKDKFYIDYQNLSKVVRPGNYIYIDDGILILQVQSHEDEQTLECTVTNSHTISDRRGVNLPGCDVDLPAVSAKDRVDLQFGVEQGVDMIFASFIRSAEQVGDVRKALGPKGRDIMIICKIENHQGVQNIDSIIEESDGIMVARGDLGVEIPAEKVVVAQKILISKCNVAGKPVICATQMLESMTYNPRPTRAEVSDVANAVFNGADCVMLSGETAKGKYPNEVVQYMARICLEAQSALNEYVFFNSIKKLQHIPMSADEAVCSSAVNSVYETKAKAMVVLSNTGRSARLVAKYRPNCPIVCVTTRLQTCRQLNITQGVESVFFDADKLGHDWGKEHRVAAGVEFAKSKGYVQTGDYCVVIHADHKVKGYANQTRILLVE
Method in brief: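 The enzyme is a highly purified E451W mutant of LmPYK used at 0.2 nM. It converts 0.5 mM PEP and 0.1 mM ADP over 1 h at room temperature; product ATP is quantified by luciferase luminescence relative to DMSO controls.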

[11] = molecular target: Pyruvate kinase PKM (Homo sapiens) (UniProt P14618); experiment: qHTS Assay for Activators of Human Muscle Pyruvate Kinase (AID 954; active means well fitted curve in the direction sought with a large enough effect, not every such curve was filed as active;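 further: 0% = uninhibited enzyme and -100% = no enzyme or full thiadiazolimine inhibition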)
Chain of Pyruvate kinase PKM (Homo sapiens) (P14618 whole entry, looked up): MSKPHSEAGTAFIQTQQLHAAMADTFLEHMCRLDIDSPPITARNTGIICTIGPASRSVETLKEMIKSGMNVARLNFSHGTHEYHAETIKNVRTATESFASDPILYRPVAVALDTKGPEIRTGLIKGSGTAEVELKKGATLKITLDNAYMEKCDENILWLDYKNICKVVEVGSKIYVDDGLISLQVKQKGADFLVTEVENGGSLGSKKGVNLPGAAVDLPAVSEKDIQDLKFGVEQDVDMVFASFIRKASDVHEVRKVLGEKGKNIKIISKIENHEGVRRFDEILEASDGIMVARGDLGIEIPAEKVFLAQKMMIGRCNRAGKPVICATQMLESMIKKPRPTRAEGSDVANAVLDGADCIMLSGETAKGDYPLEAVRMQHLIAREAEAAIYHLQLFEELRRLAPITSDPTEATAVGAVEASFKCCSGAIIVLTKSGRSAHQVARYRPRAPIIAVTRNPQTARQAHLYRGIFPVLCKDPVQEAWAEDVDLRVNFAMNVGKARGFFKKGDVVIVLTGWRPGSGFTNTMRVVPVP
Method in brief: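 A coupled luminescent readout tracked ATP made from ADP by purified PKM2. Final conditions included 0.1 nM enzyme, PEP and ADP at 0.5 and 0.1 mM, pH 7.2 imidazole buffer with BSA, and a one-hour room-temperature reaction.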

[12] = molecular target: Alpha-galactosidase A (Homo sapiens) (UniProt P06280); experiment: Counterscreen for Glucocerebrosidase Inhibitors: qHTS Assay for Human alpha-Galactosidase at pH 4.5 (AID 992); further: 0% is about no effect
Chain of Alpha-galactosidase A (Homo sapiens) (P06280 whole entry, looked up): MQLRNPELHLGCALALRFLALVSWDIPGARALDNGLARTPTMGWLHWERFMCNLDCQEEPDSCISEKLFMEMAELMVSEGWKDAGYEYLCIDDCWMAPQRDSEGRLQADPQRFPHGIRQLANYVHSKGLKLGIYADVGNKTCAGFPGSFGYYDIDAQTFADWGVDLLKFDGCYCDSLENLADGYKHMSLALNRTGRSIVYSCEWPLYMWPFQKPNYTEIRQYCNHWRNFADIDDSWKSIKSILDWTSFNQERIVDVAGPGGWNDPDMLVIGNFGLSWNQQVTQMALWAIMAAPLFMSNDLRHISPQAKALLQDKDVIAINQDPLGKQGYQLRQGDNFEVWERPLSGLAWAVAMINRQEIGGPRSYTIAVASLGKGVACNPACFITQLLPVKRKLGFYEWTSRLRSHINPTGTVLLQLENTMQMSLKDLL
Method in brief: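 Citrate buffer pH 4.5, Tween-20 0.005%. Enzyme 2 nM, substrate 80 uM, 20 min RT. Stop pH 10. Fluorescence Ex 365/Em 440. AC50 by Hill fit.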

[13] = molecular target: alpha-glucosidase (Oryza sativa, rice) (UniProt Q653V4); experiment: Counterscreen for Glucocerebrosidase Inhibitors: qHTS Assay for Rice alpha-Glucosidase at pH 5.0 (AID 997);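 further: 0% = full activity with enzyme and -100% = basal without enzyme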
Method in brief: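 Endpoint fluorogenic assay at pH 5.0: compounds (0.7 nM to 77 uM) titrated against 4 nM rice enzyme and 400 uM 4-MU-alpha-glucoside for 20 min at room temperature; NaOH/glycine stop, read ex 365/em 440 nm, Hill-fitted AC50.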

[14] = system: Zika virus NS2B-NS3 protease; experiment: Primary screen GU AMC qHTS for Zika virus inhibitors (AID 1347154);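 further: 0% = no-inhibitor control and -100% = no-enzyme control; nearly all actives have a fitted effect of over 70% in size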
Method in brief: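 Unlinked Zika NS2B hydrophilic domain–NS3 protease complex at 25 nM in 10 mM Tris-HCl pH 8.0, 0.01% Tween 20, with an AMC peptide substrate. Fluorescence change (340/450 nm) over 15 min at room temperature, normalized to controls, fitted to 4-parameter Hill.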

[15] = Primary qHTS for small molecule stabilizers of the endoplasmic reticulum resident proteome: Secreted ER Calcium Modulated Protein (SERCaMP) assay (AID 1508630); further: on the % scale 0 is the no-effect control and ±100 the full control effect
Method in brief: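 The SH-SY5Y reporter protocol was run at 3 concentrations up to 38.3 uM (primary) or 11 concentrations (follow-up): 16 h compound, 100 nM thapsigargin for 4 h, then extracellular luciferase luminescence.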

[16] = Stat Signaling Pathway (AID 446; active means well fitted curve in either direction with a large enough effect, not every such curve was filed as active;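 further: ME-180 cervical cancer cells given 40 pM IL-6 alongside compound; SIE-controlled beta-lactamase reporter measured as 460/530 nm FRET emission ratio; on the % scale 0 is the no-effect control and ±100 the full control effect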); settings: ME-180 (cervical carcinoma) SIE beta-lactamase reporter, IL-6 stimulated, 5 h; at 38 µM (top of the series)
Method in brief: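 Compound effects on IL-6-induced STAT reporter activity were measured in ME-180 cells. After overnight culture, cells were co-treated with 40 pM IL-6 for 5 hrs before beta-lactamase substrate loading at room temperature.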

[17] = molecular target: Cytochrome P450 2C19 (Homo sapiens) (UniProt P33261); experiment: qHTS Assay for Inhibitors and Substrates of Cytochrome P450 2C19 (AID 899); further: on the % scale 0 is the no-effect control and ±100 the full control effect; nearly all actives have a fitted effect of over 60% in size
Method in brief: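 5 nM human CYP2C19 with 10uM Luciferin-H EGE (at KM) in 50mM KPO4, compound preincubated 10 min at 37C, then NADPH regeneration for 60 min at 37C. Luciferin read by luminescence after detection reagent; normalized to 57uM ketoconazole as full inhibition.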

[18] = molecular target: DNA dC->dU-editing enzyme APOBEC-3G (Homo sapiens) (UniProt Q9HC16); experiment: qHTS for inhibitors of Vif-A3G interactions: Validation (AID 588379); further: 0% is about no effect
Chain of DNA dC->dU-editing enzyme APOBEC-3G (Homo sapiens) (Q9HC16 whole entry, looked up): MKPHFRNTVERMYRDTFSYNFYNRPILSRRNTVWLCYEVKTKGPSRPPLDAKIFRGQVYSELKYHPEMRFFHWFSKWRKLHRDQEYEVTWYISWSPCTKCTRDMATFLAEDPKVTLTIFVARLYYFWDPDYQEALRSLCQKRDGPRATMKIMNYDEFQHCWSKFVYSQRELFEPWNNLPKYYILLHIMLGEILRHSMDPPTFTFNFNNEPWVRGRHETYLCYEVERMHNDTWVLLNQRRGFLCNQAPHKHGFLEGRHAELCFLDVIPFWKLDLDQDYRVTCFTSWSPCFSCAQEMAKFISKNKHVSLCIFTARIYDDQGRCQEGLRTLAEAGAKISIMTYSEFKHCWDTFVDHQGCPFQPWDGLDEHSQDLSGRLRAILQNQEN
Method in brief: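 Yellow fluorescence (Ex 488, Em 500-530) of Vif-coexpressing HeLa A3G-eYFP cells, scanned by Acumen cytometer, reports blocked A3G degradation. Cells plated at 700/well overnight at 37 deg C before compound addition, then a further overnight compound incubation at 37 deg C.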

N#CC(=C(/N)Sc1ccccc1N)/C(C#N)=C(/N)Sc1ccccc1N
inactive: activity change, negative = inhibition [2] 8.23% | Potency [3] > 46 µM | Potency [4] > 46 µM | Potency [5] | Potency [6] | outcome [7] | Potency [8] | Potency [9] | Potency [10] | outcome [11] | outcome [12] | outcome [13] | Potency [14] | Potency [15]
active: Potency [1] 12.6 µM and 31.6 µM

Fc1ccc(-c2nc3n(c2-c2ccncc2)CCS3)cc1
inactive: Potency [9] | Potency [14] | Potency [15]

NC(C(=O)O)c1cc(O)c(Cl)c(O)c1 (configuration not stated)
inactive: Potency [14] | Potency [15]

COc1ccc2c(c1)c(CC(=O)N1CCOCC1)c(C)n2C(=O)c1ccc(Cl)cc1
active: Potency [8] 39.8 µM
inactive: activity change, negative = inhibition [2] 2.03% | activity, negative = inhibition [16] -6.17% | Potency [3] > 46 µM | Potency [4] > 46 µM | Potency [5] | Potency [6] | outcome [7] | Potency [9] | Potency [17] | Potency [10] | outcome [11] | outcome [12] | outcome [13] | Potency [18] | Potency [14] | Potency [15]

COc1cc([C@@H]2c3cc4c(cc3C(O[C@@H]3O[C@@H]5CO[C@@H](c6cccs6)OC5[C@H](O)[C@H]3O)C3COC(=O)[C@@H]32)OCO4)cc(OC)c1O (some centres not stated)
inactive: Potency [14] | Potency [15]

C[C@@H]1CCN=C(N)S1
inactive: activity change, negative = inhibition [2] 2.83% | activity, negative = inhibition [16] 9.1% | Potency [3] > 46 µM | Potency [4] > 46 µM | Potency [5] | Potency [6] | outcome [7] | Potency [10] | outcome [11] | outcome [12] | outcome [13] | Potency [18] | Potency [14] | Potency [15]
inactive and 39.8 µM (active): Potency [1]

CC[C@H](C)N(C)C(=O)c1cc2ccccc2c(-c2ccccc2Cl)n1
inactive: Potency [1] | activity change, negative = inhibition [2] -2.88% | activity, negative = inhibition [16] 8.11% | outcome [7] | Potency [9] | Potency [17] | Potency [10] | outcome [11] | outcome [12] | outcome [13] | Potency [18] | Potency [14] | Potency [15]

Cc1ccc(NC2=CC(=O)c3sc(C)nc3C2=O)cc1
inactive: Potency [14] | Potency [15]

NCCNS(=O)(=O)c1cccc2cnccc12
inactive: activity change, negative = inhibition [2] -13.5% | Potency [4] > 46 µM | Potency [5] | Potency [6] | outcome [7] | Potency [9] | Potency [10] | outcome [11] | outcome [12] | outcome [13] | Potency [18] | Potency [14] | Potency [15]
